# Screens as filed in PubChem BioAssay.
# This is a sample that favours compounds with a hit; in the whole collection about 1.2% have one here.
# PLC-gamma1 inh: blocks human PLC-gamma1 enzyme activity; purified PLC-gamma1, fluorogenic substrate, fluorescence; inhibition, % at 12.2 µM; 370,000 compounds, 0.84% hits
# NPR1 activator: GC-A (human) enzyme activation; HEK293 GC-A cells, cGMP TR-FRET, EC30 ANP; 0% at EC30 ANP, 100% saturating ANP; activation, % at 10 µM; 370,000 compounds, 0.14% hits; AID 1671463; in the data active = activation above about 40%
# GC-B act: GC-B (human) receptor activation | 370,000 compounds, 0.11% hits | HEK293-GC-B cells, CNP EC30, cGMP TR-FRET; 0% at EC30 CNP, 100% saturating CNP | activation, % at 10 µM;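 active = activation at 10 µM reaching about 35% in either raw or pattern-adjusted values, limit read from the data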
# Target sequence (P20594 whole entry, looked up): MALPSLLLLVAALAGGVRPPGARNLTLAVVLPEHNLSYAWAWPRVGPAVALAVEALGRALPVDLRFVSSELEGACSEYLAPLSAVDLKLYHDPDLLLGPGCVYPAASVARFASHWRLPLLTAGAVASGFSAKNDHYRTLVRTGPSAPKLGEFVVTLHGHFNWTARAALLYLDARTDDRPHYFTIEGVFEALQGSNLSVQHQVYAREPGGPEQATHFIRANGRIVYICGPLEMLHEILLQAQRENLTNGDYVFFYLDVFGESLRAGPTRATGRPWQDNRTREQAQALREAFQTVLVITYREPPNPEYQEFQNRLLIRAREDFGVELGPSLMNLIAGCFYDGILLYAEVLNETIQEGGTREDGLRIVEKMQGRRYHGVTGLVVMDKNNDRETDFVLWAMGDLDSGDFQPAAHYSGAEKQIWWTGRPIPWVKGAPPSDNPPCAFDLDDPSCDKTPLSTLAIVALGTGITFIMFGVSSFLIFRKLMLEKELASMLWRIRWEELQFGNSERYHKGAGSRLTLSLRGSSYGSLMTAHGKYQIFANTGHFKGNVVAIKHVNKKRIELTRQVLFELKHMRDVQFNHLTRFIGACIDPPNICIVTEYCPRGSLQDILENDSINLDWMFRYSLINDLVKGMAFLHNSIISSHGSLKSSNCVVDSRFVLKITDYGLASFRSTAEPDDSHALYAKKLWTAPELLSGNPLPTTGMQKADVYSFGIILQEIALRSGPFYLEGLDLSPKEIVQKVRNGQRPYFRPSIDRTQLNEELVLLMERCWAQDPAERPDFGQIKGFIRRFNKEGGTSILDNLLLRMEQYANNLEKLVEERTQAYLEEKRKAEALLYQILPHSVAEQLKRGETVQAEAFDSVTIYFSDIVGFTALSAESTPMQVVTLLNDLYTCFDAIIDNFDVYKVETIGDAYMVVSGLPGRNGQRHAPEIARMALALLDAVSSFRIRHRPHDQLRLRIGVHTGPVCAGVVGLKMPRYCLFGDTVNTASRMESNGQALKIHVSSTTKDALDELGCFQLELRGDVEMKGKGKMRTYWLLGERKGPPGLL
# PLCb3 inh: blocks human PLC-beta3 enzyme activity; Purified PLC-beta3, fluorogenic substrate, fluorescence; AID 720704; inhibition, % at 12.2 µM; 370,000 compounds, 0.18% hits; in the data active = inhibition above about 11%;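 also: 0% = median of compound wells on plate and 100% = full blocker control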
# PLCg1 ctr: PLC-gamma1 inhibition, counter-screen for PLC-beta3 hits; inhibition, % at 12.3 µM; 3,300 compounds, 3.1% hits; purified PLC-gamma1, fluorogenic substrate, fluorescence; shares compounds with PLC-gamma1 inh; AID 743258
# PLCbeta3 conf: human PLC-beta3 inhibition, confirmation; shares compounds with PLC-gamma1 inh; purified PLC-beta3, fluorogenic substrate fluorescence; inhibition, % at 12.3 µM; 3,300 compounds, 1% hits; AID 743261; in the data active = inhibition above about 11%
# The depositor's hits bear a star; · = no result shown; ! = a repeat was not active. Rule as the data show it, unless noted: active = inhibition above about 9.5%; inactive = the rest.
SMILES,PLC-gamma1 inh,NPR1 activator,GC-B act,PLCb3 inh,PLCg1 ctr,PLCbeta3 conf
O=C(NCc1ccco1)c1ccccc1NS(=O)(=O)c1ccc2c(c1)OCCO2,-21,-2,3,-27,·,·
Cc1ccc(NC(=O)CCN2CCCCC2)cc1,-2,-1,-3,3,·,·
O=C(NCCOCC(F)(F)C(F)F)c1cc(F)c(F)cc1Cl,15*,1,8,2,-3,-5
COc1ccccc1N(C)S(=O)(=O)c1ccc(C(=O)NNC(=O)c2ccccc2O)cc1,-2,-3,3,1,·,·
COC(=O)N1C[C@H](OCCCOCc2ccccc2)[C@H]2C[C@@H]1c1ccccc1O2,1,-3,9,1,·,·
CCc1ccc(C(=O)OCC(=O)N(CC)c2c(N)n(Cc3ccccc3)c(=O)[nH]c2=O)cc1,0,-1,5,-5,·,·
O=C(NNC(=O)c1ccncc1)Nc1ccccc1,0,-1,-8,-2,·,·
COC(=O)[C@]12C[C@H](CC(=O)N3CCN(C(=O)c4ccco4)CC3)C(=O)N(Cc3ccco3)C1=C[C@H](C1CCCC1)O[C@@H]2C,-4,-10,-8,0,·,·
COC(=O)C1=CN(c2ccc(N3CCOCC3)cc2)C(N)=C(C#N)C1c1ccc(-c2ccccc2)cc1 (stereo not drawn),-34,6,-3,-45,·,·
COc1ccc(Nc2nc(Nc3ccc(OC)cc3)nc(SC3=NCCS3)n2)cc1,13*,9,1,1,4,4
Nc1nnc(SCc2ccc(Cl)cc2)s1,0,3,-6,1,·,·
CNS(=O)(=O)c1ccc(Oc2ccc(S(=O)(=O)NC)cc2)cc1,1,7,5,0,·,·
O=C(O)/C=C/C(=O)NCCc1ccc(Cl)cc1,-1,2,0,-10,·,·
CN(C)c1ccc(/C=N/NC(N)=S)cc1[N+](=O)[O-],16*,-9,-6,1,7,8
COC(CNC(=O)CC1C(=O)N(Cc2ccccc2)C(C)c2nc3ccccc3n21)OC (stereo not drawn),3,-2,-4,1,·,·
Cc1cccc(Nc2nnc(SCC(=O)Nc3ccc(C(=O)O)cc3)s2)c1,9.8*,2,0,0,-4,-4
COC(=O)c1ccccc1NC(=O)CN(c1ccc(OC)cc1)S(C)(=O)=O,4,-16,-9,14*,-4,-1
CCCOc1ncnc2c1sc1nc3c(cc12)COC(C)(C)C3,7,-5,-4,-1,·,·
O=C(Nc1cccc(C(F)(F)F)c1)c1csc(COCCO)n1,1,0,3,5,·,·
CCCCn1c(N)c(N(CC(C)C)C(=O)CC(NC(=O)c2ccccc2)c2ccccc2)c(=O)[nH]c1=O (stereo not drawn),3,2,5,1,·,·
O=C(Nc1ccc2c(c1)OCCO2)c1cc(-n2cnnc2)ccc1Cl,11*,6,0,6,-8,-5
O=C(CS(=O)c1cccc(C(F)(F)F)c1)Nc1ccccc1Cl (stereo not drawn),3,0,-5,-51,·,·
CCCCOC(=O)c1ccc(NC(=O)c2c(Cl)ccc(Cl)c2OC)cc1,4,-5,-5,1,·,·
CC(=O)c1ccc(OCC(C)C)c(CC(C(N)=O)C(N)=O)c1,7,2,-5,12*,-6,1
CC1CCCCC1NC(=S)NC(=O)c1ccccc1Br (stereo not drawn),1,-2,-2,3,·,·
SMILES,PLC-gamma1 inh,NPR1 activator,GC-B act,PLCb3 inh,PLCg1 ctr,PLCbeta3 conf
Cc1nc([N+](=O)[O-])c(Br)n1CC(=O)c1ccc(F)cc1,8,-1,1,-2,·,·
CCc1nc(SCC(=O)NCc2ccc(F)cc2)c2c(=O)n(C)c(=O)n(C)c2n1,46*,2,4,3,-9,-4
CC(NC(=O)[C@@H](NC(=O)[C@@H]1Cc2ccccc2CN1)C(C)C)c1ccccc1 (stereo partly drawn),1,0,-1,-8,·,·
CC1CCN(CC(CS(=O)(=O)c2ccc([N+](=O)[O-])cc2)N2CCC(C)CC2)CC1 (stereo not drawn),5,-7,-2,11*,-6,-4
Cc1occc1C(=O)N/N=C/c1ccc(OCc2ccccc2)cc1,15*,-3,1,-1,-3,0
CCn1c(O)c(C2=NCCCC2)c2ccccc21,9.7*,-6,-6,5,5,7
c1ccc(CNCCCNCCCCNCCCNCc2ccccc2)cc1,8,-5,0,3,·,·
Clc1cc(Br)ccc1OCCOCCN1CCOCC1,13*,-5,0,14*,-4,0
Clc1ccc(OCCOCCN2CCCCC2)c(Br)c1,11*,-1,-2,5,-8,1
CCOC(=O)C(NC(C)=O)C(=O)Nc1c(C)cccc1C (stereo not drawn),0,2,-2,0,·,·
CN1CCN(C(=O)CSc2nc(-c3ccco3)cc(C(F)(F)F)n2)CC1,-4,3,-1,-2,·,·
O=C1NCCOC(=O)[C@@H](Cc2ccc(F)cc2)CC/C=C/C[C@@H]1CC(=O)N(CCO)Cc1ccccc1,-3,2,2,0,·,·
Nn1c(Cc2ccccc2F)nnc1SCn1nnc2ccccc2c1=O,11*,-3,-1,3,-6,-1
Cc1ccccc1N1CCN(C2CCCN(C(=O)c3cc(CC(C)C)nn3C)C2)CC1 (stereo not drawn),3,1,3,-4,·,·
CN1C2CC(OC(=O)C(CO)c3ccccc3)CC1C1OC12 (stereo not drawn),10*!,3,2,-2,-2,-1
CCCCOCCCNC(=O)c1ccc(OC)cc1,3,3,2,-3,·,·
COc1ccc(CNC(=O)CCC(=O)Nc2nnc(CC(C)C)s2)cc1,12*,-1,3,-3,-6,-4
O=C(Cn1nc(-c2ccccc2)c2ccccc21)Oc1ccccc1,13*,2,-9,2,-4,-3
Cc1nc2ccc(C(=O)O)cc2nc1C,1,2,5,2,·,·
Oc1ccccc1C1OCC2(CO1)COC(c1ccccc1O)OC2 (stereo not drawn),0,3,-1,3,·,·
CC1Cc2ccccc2N1C(=O)CSc1nc(-c2ccco2)cc(C(F)(F)F)n1 (stereo not drawn),13*,-1,8,1,-2,0
CCCCn1c(CCCNC(=O)c2ccco2)nc2ccccc21,12*,-3,1,4,-6,-6
O=C(c1ccc(S(=O)(=O)N2CCCCCC2)cc1)N1CCN(c2ccccc2F)CC1,12*,0,-5,-1,-4,-1
Cc1nc2c3cc(F)ccc3n(CCN3CCCCC3)c2s1,9.7*,-9,1,-10,-6,0
CCc1nc(SCC(N)=O)c2c(=O)n(C)c(=O)n(C)c2n1,0,11,-5,-1,·,·
